Assay results from PubChem BioAssay AID1766 (National Center for Advancing Translational Sciences (NCATS), 2009).
Screen size: about 290,000 compounds; fewer than 10 were called active. Not shown: some 3% with an inconclusive outcome. Calls come from the whole dose curve; as a rule, active = well fitted curve in the direction sought with a large enough effect in the polarisation (not every such curve was filed as active); inconclusive = small, poorly fitted or top-dose-only effect, or effect the other way, or a change in a side signal; inactive = no such curve, though single readings can be large or run the other way; the % refers to the polarisation. A selection follows.

Assay: qHTS Assay for Inhibitors Targeting the Menin-MLL Interaction in MLL Related Leukemias: Competition With Fluorescein Labeled MLL-derived Peptide
Details: Fluorescence polarization, fluorescein-MLL peptide displacement from menin; series mostly up to 61.4 µM
Text: qHTS Assay for Inhibitors Targeting the Menin-MLL Interaction in MLL Related Leukemias NIH Chemical Genomics Center [NCGC] NIH Molecular Libraries Probe Centers Network [MLPCN] MLPCN Grant: MH084875-01A1 Assay Submitter (PI): Jolanta Grembecka, Tomasz Cierpicki, University of Virginia Translocations of the MLL (Mixed Lineage Leukemia) gene are frequently found in human leukemias affecting both children and adults. Fusion of MLL to one of more than 60 genes results in generation of oncogenic proteins upregulating Hox genes, which are vital to blood cell development. Patients harboring fusion of the MLL gene suffer from aggressive leukemias and respond poorly to available therapies. All of the oncogenic fusion proteins have a preserved N-terminal fragment of MLL that has been identified to interact with menin. It has been recently discovered that association with menin is critical to the leukemogenic activity of the MLL fusion oncoproteins. Selective targeting of the menin-MLL interaction could provide an attractive therapeutic approach to develop novel drugs for MLL-related leukemias. Small molecules blocking the menin-MLL interaction should reverse the oncogenic potential of MLL fusion proteins. We have developed and optimized a fluorescence polarization-based assay for the identification of Menin-MLL inhibitors. The assay was run employing two different MLL-derived peptides. The present assay uses a 12 amino acid peptide labeled with fluorescein at its N-terminus. This peptide consists of the menin high affinity binding motif from MLL and is potently bound by menin. Another peptide with a mutated sequence, labeled with Texas Red, was used in parallel as a less stringent screen for inhibitors.
The Menin protein, the MLL-wild type (w.t.) derived peptide (N-terminal 12 amino acids), the MLL-derived peptide labeled with Texas Red and the MLL-w.t. peptide labeled with Fluorescein were kindly supplied by laboratory of Dr. Jolanta Grembecka, University of Virginia. All protein and peptide solutions were stored in single use aliquots at -80C. The Eu3+ Cyrptate-conjugated mouse monoclonal antibody anti-6 Histidine (Eu3+-AB) and the Streptavidin-XL665 conjugate (XL665) were purchased from Cisbio International (Bedford, MA). All antibody and XL665 conjugate solution stocks were stored in single use aliquots at -20C. The Buffer components for all assays were purchased from Sigma-Aldrich (St. Louis, MO) and Invitrogen (Carlsbad, CA). FP Assay Reagents: 1. FP reaction buffer: 50 mM Tris-HCl pH 7.5, 50 mM NaCl, 1mM DTT. Before use, 0.05% BSA is added. 2. Menin protein, MLL-w.t. labeled with fluorescein, MLL-mutant peptide labeled with texas red. Stored in singe use aliquots at -80C. 3. MLL-w.t. unlabeled peptide as positive control: 10 uM final in FP buffer. FP Assay Procedure: 1. Prepare Menin at 200 nM, MLL-w.t.-fluorescein at 25 nM, and MLL-mutant-texas red at 50 nM mixture in FP buffer. 2. Prepare Menin at 200 nM, MLL-w.t.-fluorescein at 25 nM, MLL-mutant-texas red at 50 nM, and 10 uM MLL-w.t. unlabeled mixture in FP buffer. 3. Prepare MLL-w.t.-fluorescein at 25 nM and MLL-mutant-texas red at 50 nM mixture in FP buffer. 3. Dispense 4 ul per well of reagent in step 1 in columns 2, 4 - 48 in a black 1536 well plate, dispense 4 ul per well of reagents from steps 2 and 3 in columns 1 and 3 respectively. Incubate plate at ambient for 15 minutes. 4. Transfer 23 nl per well of compound to plate and incubate at ambient for 1 hr. 5. Read fluorescence polarization for each label using the PerkinElmer Envision. Envision protocol for fluorescein: FITC FP Dual Enh Mirror, Excitation filter 480, Emission filter (1) P-pol 535, Emission filter (2) S-pol 535 Envision protocol for texas red: FP Dual Enh Mirror, Excitation filter 555, Emission filter (1) P-pol 632, Emission filter (2) S-pol 632

FP activity change, inactive:
Cc1ccc(-c2noc(C3CCCN(C(=O)c4cccc(Cl)c4)C3)n2)o1 (stereo unspecified), CS(=O)(=O)N1CCc2nc(-c3ccccc3)sc2C1, Cc1cc(C)c(NC(=O)CN2CCCCCC2)c(C)c1, COc1ccccc1-c1sc2ccccc2c1-c1ccc(C(C)=O)cc1, CCCC(C(=O)NC1CCCC1)N(C(=O)Cn1nnc(-c2ccc(C)o2)n1)c1cccc(O)c1 (stereo unspecified), Cc1ccc(CSc2nsc(C)c2C#N)cc1, Cn1cc(S(=O)(=O)Nc2ccc(Cl)cc2Cl)c(=O)n(C)c1=O, CCc1ccc(C(=O)NN=C2CCCCCC2)s1, CCOc1ccccc1N1C(=O)CC(Sc2nccc(C)n2)C1=O (stereo unspecified), COc1cccc(-c2noc(C3CCCN(C(=O)c4ccc(F)cc4)C3)n2)c1 (stereo unspecified), O=S(=O)(Cc1cc(Cl)nc(-c2cccnc2)n1)c1ccccc1, Cc1noc(C)c1-c1ccc2ncnc(NCc3ccc4[nH]ccc4c3)c2c1, CCN(CC(=O)NCC(=O)Nc1cccc(C)c1C)Cc1ccccc1, CCCSc1nc2sc3c(c2c(=O)n1-c1ccc(OC)cc1)CCN(C)C3, COc1ccccc1-c1cnn2c(N3CCOCC3)cc(C)nc12, CCC1CCCCN1C(=O)CSc1nc2c(c(=O)n1C)SC(C)C2 (stereo unspecified), C=CCNC(=S)/N=c1/ccccn1Cc1ccccc1, COc1cc2ccccc2cc1C(=O)N(CCN(C)C)c1nc2c(F)cccc2s1, CC1CN(C(=O)CCC(=O)NC2CCN(Cc3ccccc3)CC2)c2ccccc2O1 (stereo unspecified), COc1ccc(CC(=O)N/N=C/c2cc([N+](=O)[O-])cc(Br)c2O)cc1, O=C(Nc1ccccc1)c1ccc2c(c1)OCCCO2, Cc1ccc(NC(=O)NC(=O)c2ccccc2)cc1F, COc1ccccc1CN1CCCC(N2CCN(c3ccc(F)cc3)CC2)C1 (stereo unspecified), Cc1[nH]c(C)c(S(=O)(=O)N2CCN(c3cccc(C(F)(F)F)c3)CC2)c1C(=O)N1CCCCC1, COc1cccc(N(C(=O)c2snc(C(N)=O)c2N)C(C(=O)NCC2CCCO2)c2c[nH]c3ccccc23)c1 (stereo unspecified), COc1ccccc1OCCOc1ccc(/C=C2\C(=N)N3N=C(C)SC3=NC2=O)cc1, C=C1CCN(Cc2ccc(OC)cc2)S(=O)(=O)c2ccccc21, CC1Sc2ccc(S(=O)(=O)CCC(=O)NCc3ccccc3Cl)cc2NC1=O (stereo unspecified), CC(O)c1ccc(OCCN(C)c2ccccn2)cc1 (stereo unspecified), CC(O)COc1ccccc1 (stereo unspecified), CN(CC(=O)Nc1ccc(F)cc1)C(=O)c1ccc(-c2ccc(Cl)cc2)o1
